# ABHD5-PLIN5 inh – ABHD5-PLIN5 interaction inhibitors, primary screen, cell lysate, split luciferase complementation, luminescence; Perilipin-5 (Homo sapiens) + 1-acylglycerol-3-phosphate O-acyltransferase ABHD5 (Homo …; inhibition, % at 4 µM; Split G. princeps luciferase complementation, 4 h; 360,000 tested, 0.78% active; AID 602281, 2012;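 active = inhibition above the mean inhibition across every tested compound plus 3 SD, cut at about 22% in these data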
# Rtt109 Vps75 – inhibitors of C. albicans Rtt109/Vps75 HAT, primary screen, biochemical, ThioGlo CoA-SH fluorescence, plate reader; Histone acetyltransferase RTT109 (Candida albicans (strain SC5314 / ATCC MYA-2876)), …; purified Rtt109/Vps75, 4 h; inhibition, % at 34.9 µM; 330,000 tested, 0.16% active; AID 540336, 2011;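 active = inhibition of at least 50% in every replicate; inconclusive = best replicate reaches 50% inhibition but some replicates fall short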
# Cardio protect – cardioprotection against H2O2-induced cell death, primary screen, uHTS, H9c2 cells, ATPLite luminescence | H9c2 cardiomyocytes, H2O2 injury protection, 2 h | protection from H2O2 cell death, % at 20 µM | 360,000 tested, 0.63% active | AID 588492, 2011;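 active = compounds giving at least 50% protection of heart cells from peroxide-induced death in the single-dose screen, raw or plate-pattern-corrected value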
# Myeloid diff MLP – induction of myeloid progenitor differentiation, primary screen, cell-based, flow cytometry, MLPCN library; ER-HoxA9 myeloid progenitors, lysozyme-GFP differentiation; calls only at 10 µM; 360,000 tested, 1% active;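 active = normalized GFP-positive differentiation at or above the plate's own cutoff, the solvent-only control mean plus 3 SD; inconclusive = no clear call, values can overlap the other calls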;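 note: cells exposed to compound for four days before flow analysis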
# HGIII-sPLA2 inh – human group III sPLA2 inhibitors, primary screen, biochemical, QFRET, BODIPY PC-A2 liposome substrate. Group 3 secretory phospholipase A2 (Homo sapiens), Q9NZ20. QFRET BODIPY PC-A2 liposome hydrolysis, fluorescence. inhibition, % at 12.2 µM. 370,000 tested, 0.56% active. AID 743126, 2013;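 active = inhibition above mean plus 3 SD of compounds lying within the high and low control bounds, cut at about 19% in these data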
# DAGLB inh – DAGLB lipase inhibitors, primary screen, biochemical, fluorescence, HTS. AID 504411, 2011. 340,000 tested, 0.059% active. Diacylglycerol lipase-beta (Homo sapiens), Q8NCG7. HEK293T DAGLB membrane lysate, EnzChek fluorogenic substrate. inhibition, % at 5.17 µM; in the data active = inhibition above about 34%
# ABHD5-PLIN5 conf – ABHD5-PLIN5 interaction inhibitors, confirmation, biochemical, luminescence; inhibition, % at 4 µM; shares compounds with ABHD5-PLIN5 inh; 2,200 tested, 67% active; in the data active = inhibition above about 23%
# HNF4 counter – HNF4 dimerization inhibitors, counter-screen for ABHD5-PLIN5 interaction inhibitor project, biochemical, split-luciferase complementation, luminescence. shares compounds with ABHD5-PLIN5 inh. inhibition, % at 4 µM. 2,200 tested, 77% active;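 active = mean inhibition across replicate wells exceeding the computed hit threshold, cut at about 13% in these data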;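 note: light from luciferase halves that rejoin when HNF4 fusion proteins dimerize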
# Hits are given with their value; – = inactive; ? = inconclusive; · = no result shown; + = active, no number. The list is not random: actives were taken first. Their share in the collection is about 2.9%.
SMILES,ABHD5-PLIN5 inh,Rtt109 Vps75,Cardio protect,Myeloid diff MLP,HGIII-sPLA2 inh,DAGLB inh,ABHD5-PLIN5 conf,HNF4 counter
O=C1/C(=C/c2ccc(O)cc2)COc2ccccc21,25,–,–,–,–,–,50,60
COc1ccc(-c2cc3ccccc3oc2=O)cc1,–,–,–,–,–,–,·,·
CC(=O)OCC1=C(C(=O)O)N2C(=O)C(NC(=O)c3ccc(COc4c(C)cccc4Cl)o3)C2SC1 (stereo unspecified),24.6,·,–,–,–,–,–,17.5
O=[N+]([O-])c1ccccc1S(=O)(=O)Nc1ccc(S(=O)(=O)N2CCCC2)cc1,33.2,–,–,–,–,–,34.5,47.9
O=C(Nc1ccccc1F)c1cc(C(=O)Nc2ccccc2F)cc([N+](=O)[O-])c1,–,–,–,–,–,–,·,·
COc1ccc(NC(=O)c2cc(C3CCCCN3C(=O)c3cc(F)ccc3C)on2)c(C)c1 (stereo unspecified),–,·,–,–,–,·,·,·
CCOc1ccc2nc(N(CCN(C)C)C(=O)c3ccc4c(c3)CCCC4)sc2c1,–,–,–,–,·,–,·,·
CCS(=O)(=O)c1ncc(Cl)c(C(=O)Nc2ccc(C)cc2)n1,48,–,–,·,–,–,72,78
O=C(NCCCN1CCCC1=O)c1ccc(S(=O)(=O)Nc2ccccc2F)cc1,–,–,–,–,–,–,·,·
Cc1ccc2c(c1)c(C1=c3ccccc3=NC1=O)c(O)n2C,33,–,–,·,–,–,88,108
CC(=O)N(C1=C(Cl)C(=O)c2ccccc2C1=O)C1CCCCC1,32.6,–,–,–,–,–,84.3,109.8
CCn1nc(C)cc1-c1nnc(Sc2ncc([N+](=O)[O-])s2)n1C,24,–,–,?,–,–,25,110
Cc1ccc(CS(=O)(=O)c2ncc(Cl)c(C(=O)Nc3ccc(OC(F)F)cc3)n2)cc1,57,–,–,?,–,–,90,89
Cc1cccc(S(=O)(=O)Nc2cccc(-c3cn4ccsc4n3)c2)c1,–,–,–,–,–,–,·,·
Cc1c(C)n(CC(O)CSc2ccccc2)c2ccccc12 (stereo unspecified),–,·,·,–,–,·,·,·
Cn1c(C(=O)NN)cc2cc(Oc3ccccc3)ccc21,–,–,–,–,–,–,·,·
Cc1ccc(CNC(=O)CCc2nnc(Cc3ccc(-c4ccccc4)cc3)o2)o1,28,–,–,–,–,–,–,–
COc1ccc(CC(=O)NC(C)c2nnc(SCC(=O)c3ccc(OC)cc3)n2C)cc1 (stereo unspecified),–,–,–,–,–,–,·,·
O=C(CSC(=S)N1CCCCC1)Nc1ncc2c(n1)CC(c1ccco1)CC2=O (stereo unspecified),–,–,–,–,–,·,·,·
COC(=O)COc1ccc2oc(=O)cc(-c3cc4cccc(OC)c4o3)c2c1,–,–,–,–,–,–,·,·
O=C1/C(=C/c2ccccc2[N+](=O)[O-])COc2ccccc21,58,–,–,·,–,–,79,76
CCc1ccc(/C=C2/SC(N3CCOCC3)=NC2=O)cc1,–,–,–,–,–,–,·,·
CCN(CC)CCNC(=O)CSc1c2c(nc3cc(Cl)ccc13)CCCC2,33,–,–,–,–,–,46,41
Cc1cc(SCC(=O)NC(=O)NCc2ccco2)nc2c(C)cccc12,40.1,–,–,–,–,–,27.2,38.4
CCN1CCCC1CNC(=S)Nc1ccc(C(C)=O)cc1 (stereo unspecified),–,–,–,–,–,–,·,·

# Screening results from PubChem BioAssay.
